{"source": "PubChem BioAssay AID1852", "about": "(Sanford-Burnham Center for Chemical Genomics, 2009)", "note": "Hit rate of the full screen: of about 2,500 compounds, about 1,100 (44%) were called active. The set was probably picked from earlier hits. The list shows a part of the results. A number with no mark means an inactive call.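 How the source made its calls: active means inhibition above 50% at 4 µM in the single-point screen; inactive means inhibition of 50% or less.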", "data": [{"assay": "blockers of TNF-a NF-kB luciferase induction – cell-based, HEK293T NF-kB-Luc, luminescence, selectivity assay for NOD1/NOD2 signaling inhibitor project, primary screen (AID 1852)", "conditions": "TNF-a induced, 14 h, at 4 µM, hits give high values", "values": [{"molecule": "O=S(=O)(Nc1cccc2cccnc12)c1ccccc1", "inhibition": "-4%"}, {"molecule": "COc1ccc(-n2cc(C#N)c(=O)[nH]c2=O)cc1", "inhibition": "47.1%"}, {"molecule": "CC(C)C(=O)N1CCN(c2ccc(NC(=O)c3ccc4c(c3)OCCO4)cc2Cl)CC1", "inhibition": "80.5% (active)"}, {"molecule": "CCOC(=O)CC1CCCCN1C(=O)c1cc(COc2cccc3cnccc23)on1", "note": "(configuration not stated)", "inhibition": "60.8% (active)"}, {"molecule": "CC(=O)c1c(C)[nH]c(C(=O)OCC(=O)Nc2ccc(C)cc2[N+](=O)[O-])c1C", "inhibition": "79.4% (active)"}, {"molecule": "Cc1ccccc1N=Nc1ccc(O)c2ncccc12", "inhibition": "105% (active)"}, {"molecule": "COc1ccc(CCNC(=S)N2CCC(Cc3ccccc3)CC2)cc1OC", "inhibition": "47.4%"}, {"molecule": "COc1ccc(Oc2ccccc2/C=N/O)cc1", "inhibition": "81.6% (active)"}, {"molecule": "FC(F)(F)c1cc(Sc2ccccc2)nc(-c2ccccn2)n1", "inhibition": "-4.1%"}, {"molecule": "CCCCNC(=O)c1sc(=S)n2c1[nH]c(=O)c1ccccc12", "inhibition": "69.9% (active)"}, {"molecule": "O=C(Nc1ccc(Cl)cc1)c1cccc(N2C(=O)C3C4CCC(C4)C3C2=O)c1", "note": "(configuration not stated)", "inhibition": "3.3%"}, {"molecule": "O=[N+]([O-])c1ccc(O)c(-c2cc(C(F)(F)F)nc(-c3ccccc3)n2)c1", "inhibition": "93.6% (active)"}, {"molecule": "CCOC(=O)c1sc(N2C(=O)C(O)=C(C(=O)c3ccco3)C2c2cccc([N+](=O)[O-])c2)nc1C", "note": "(configuration not stated)", "inhibition": "23.8%"}, {"molecule": "COC(=O)c1ccccc1OCCCOc1ccc(C)cc1OC", "inhibition": "-116%"}, {"molecule": "Cc1nc2cc(N3CCN(C)CC3)c(NC(=O)Cc3ccccc3)cc2c(=O)n1Cc1ccccc1", "inhibition": "-21.7%"}, {"molecule": "c1cnc(N2CCN(c3ccc4ccccc4n3)CC2)nc1", "inhibition": "-118%"}, {"molecule": "Cc1cccc(N(Cc2cc(=O)[nH]c3ccccc23)C(=O)CCl)c1", "inhibition": "78.4% (active)"}, {"molecule": "O=C(Nc1ccc(N2CCCC2)c(Cl)c1)c1ccc([N+](=O)[O-])o1", "inhibition": "-26.1%"}, {"molecule": "CCC(NC(=O)c1ccc2nc(Cc3ccc(OC)cc3)oc2c1)c1ccncc1", "note": "(configuration not stated)", "inhibition": "34%"}, {"molecule": "O=C(N/N=C/c1ccccn1)c1ccc(Cl)c(Cl)c1", "inhibition": "101% (active)"}, {"molecule": "CN(C)S(=O)(=O)c1cccc(NC(=S)Nc2cccc3cnccc23)c1", "inhibition": "62.5% (active)"}, {"molecule": "CCCCCCCn1c2c(c(=N)c3c1CCC3)CCCC2", "inhibition": "76.9% (active)"}, {"molecule": "CCCCCn1c(=O)[nH]c2cc(C(=O)N3CCN(Cc4ccc5c(c4)OCO5)CC3)ccc2c1=O", "inhibition": "34.6%"}, {"molecule": "Cc1cc(C)nc(SC2=CS(=O)(=O)c3ccccc32)n1", "inhibition": "14.1%"}, {"molecule": "N#Cc1ccc(NC(=O)Nc2ccc(Cl)cc2)cc1", "inhibition": "22.5%"}, {"molecule": "O=C(CCl)Nc1cc(S(=O)(=O)N2CCCCCC2)ccc1Cl", "inhibition": "17.6%"}, {"molecule": "Oc1[nH]c2ccccc2c1N=NC(=S)N1CCOCC1", "inhibition": "94.8% (active)"}, {"molecule": "O=C(Nc1nccs1)c1sc2cc(Cl)ccc2c1Cl", "inhibition": "103% (active)"}, {"molecule": "O=C(CN1CCN(Cc2ccccc2)CC1)N1N=CCC1c1ccccc1", "note": "(configuration not stated)", "inhibition": "21.7%"}, {"molecule": "Cc1ccc2c(c1)c(/C=C/c1cc[n+](C)cc1)c(C)n2C", "inhibition": "24.2%"}, {"molecule": "Cn1c(Sc2ccc(Cl)cc2)c(C=O)c2ccccc21", "inhibition": "34.4%"}, {"molecule": "CCn1ccnc1CN1CCCC(C(=O)c2ccc3cc(OC)ccc3c2)C1", "note": "(configuration not stated)", "inhibition": "39.3%"}, {"molecule": "Cc1ccc(N=c2c([N+](=O)[O-])nn(-c3ccc4c(c3)OCCO4)n2O)cc1F", "inhibition": "0.1%"}, {"molecule": "Cc1nc(C)c(C(=O)NNS(=O)(=O)c2ccc3ccccc3c2)s1", "inhibition": "21.5%"}, {"molecule": "O=C(CN(Cc1ccccc1)S(=O)(=O)c1ccc2c(c1)OCCO2)Nc1ccc2c(c1)OCCO2", "inhibition": "8.4%"}, {"molecule": "COc1ccc(-c2nnc(NC(=O)c3ccc([N+](=O)[O-])o3)o2)c(OC)c1", "inhibition": "49.5%"}, {"molecule": "CCc1ccc(NC(=O)c2cnc(N3CCN(c4ccccn4)CC3)c3ccccc23)cc1", "inhibition": "78.3% (active)"}, {"molecule": "Cc1ccc(S(=O)(=O)Nc2cccc3cccnc23)cc1", "inhibition": "105% (active)"}, {"molecule": "CCCNc1c(NS(=O)(=O)c2ccc(Br)cc2)c(=O)oc2ccccc12", "inhibition": "11.2%"}, {"molecule": "Fc1ccc(F)c(CNc2ncnc3cc(Cl)ccc23)c1", "inhibition": "8.3%"}, {"molecule": "O=C(CCl)N=c1sccn1Cc1cccc2ccccc12", "inhibition": "44.1%"}, {"molecule": "CS(=O)(=O)Nc1ccccc1C(=O)Nc1cc(Cl)cc(Cl)c1", "inhibition": "74.6% (active)"}, {"molecule": "Cc1cccc(-c2nc(CSc3nc4c(c(=O)[nH]3)CCC4)c(C)o2)c1", "inhibition": "37%"}, {"molecule": "COc1cc(OC)nc(-n2ncc(Br)c(Br)c2=O)n1", "inhibition": "105% (active)"}, {"molecule": "COCCn1c(SCC(=O)N2CCc3ccccc3C2)nc2cc(Cl)ccc2c1=O", "inhibition": "13.3%"}, {"molecule": "Cc1ccc(S(=O)(=O)c2ccc([N+](=O)[O-])cn2)cc1", "inhibition": "38.5%"}, {"molecule": "CCOC(=O)/C=C/S(=O)(=O)c1ccc(NC(C)=O)cc1", "inhibition": "64% (active)"}, {"molecule": "CC(C)Cn1c(N)c(C(=O)COC(=O)CC23CC4CC(CC(C4)C2)C3)c(=O)n(C)c1=O", "inhibition": "26.6%"}, {"molecule": "Cc1nn(-c2ccccc2)c(Cl)c1CN(C(=O)CCl)c1ccc(Cl)cc1", "inhibition": "105% (active)"}, {"molecule": "Cc1ccc(S(=O)(=O)c2ncccc2[N+](=O)[O-])cc1", "inhibition": "52.6% (active)"}, {"molecule": "CC(=O)c1c(C)[nH]c(C(=O)Nc2nc(-c3ccccc3)c(C)s2)c1C", "inhibition": "-37.3%"}, {"molecule": "O=S(=O)(/C(=C/c1ccc(C(F)(F)F)cc1)c1nc2ccccc2[nH]1)c1ccccc1", "inhibition": "72.8% (active)"}, {"molecule": "O=C1OCCC1Sc1nnc(-c2ccc(Cl)cc2Cl)o1", "note": "(configuration not stated)", "inhibition": "35.1%"}, {"molecule": "COc1ccc(CCNc2oc(COc3ccc(Br)cc3)nc2C#N)cc1OC", "inhibition": "24.5%"}, {"molecule": "Cc1ccc(NC(=O)CSc2ncnc3ccccc23)cc1S(=O)(=O)N1CCCCC1", "inhibition": "57.7% (active)"}, {"molecule": "Cc1ccc(C(=O)c2cnc3cc4c(cc3c2S(=O)(=O)c2ccccc2)OCCO4)cc1", "inhibition": "-56.6%"}, {"molecule": "CCC1CCCCN1S(=O)(=O)c1ccc(NC(=O)c2ccncc2)cc1", "note": "(configuration not stated)", "inhibition": "9.7%"}, {"molecule": "Cc1nn(-c2ccccc2)c(Cl)c1C(=O)N1CCN(c2ncnc3c2cnn3-c2ccccc2)CC1", "inhibition": "86.6% (active)"}, {"molecule": "COc1ccc(N=C2NC(=O)/C(=C/c3ccc(O)c(OC)c3)S2)cc1", "inhibition": "70.8% (active)"}, {"molecule": "CC(=O)NC(c1cccs1)c1cc([N+](=O)[O-])c2cccnc2c1O", "note": "(configuration not stated)", "inhibition": "105% (active)"}, {"molecule": "O=C(Nc1nnc(-c2cccs2)o1)c1cccc(Oc2ccccc2)c1", "inhibition": "103% (active)"}, {"molecule": "COc1ccc(/C=C/C(=O)C2CC2)cc1Cn1nc(C)c([N+](=O)[O-])c1C", "inhibition": "36.6%"}]}]}
